Shown are actives, neighbours in structure and some others; about 2.2% of the full set was active somewhere.
FUS yeast rescue: rescues growth of FUS-expressing yeast | Potency, µM (top dose mostly 76.6 µM), most hits filed as activators | 390,000 tested, 0.24% active | S. cerevisiae FUS-expressing, growth rescue, OD600, 24 h; further: nearly all actives have a fitted effect of over 55% in size
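Restored growth of FUS-toxic S. cerevisiae, read as 600 nm absorbance after 24 h at 30C in galactose medium (starting OD 0.005). Controls CP55940 and DMSO.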
aSyn rescue: inhibitors of alpha-synuclein toxicity in yeast. Potency, µM (top dose mostly 46.1 µM), actives largely listed as activators. 370,000 tested, 0.14% active. Yeast expressing alpha-synuclein, growth rescue, BacTiter-Glo, 24 h; further: nearly all actives have a fitted effect of over 65% in size
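Rescue of yeast growth: cells expressing toxic alpha-synuclein, induced in galactose at OD600 0.02, incubated with compound 24 h at 30 C. ATP luminescence quantified growth; inhibitors of toxicity appear as activators.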
Abeta rescue: compounds reversing amyloid beta toxicity in yeast; yeast expressing A-beta42, growth rescue, OD600, 48 h; response scale: 0% DMSO, 100% iron-clioquinol control; Potency, µM (highest dose often 46.1 µM), most hits filed as activators; 410,000 tested, 0.063% active; further: nearly all actives have a fitted effect of over 55% in size
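Growth rescue measured by 600 nm absorbance after 48 h yeast culture at 30 C with compound. Values normalized between DMSO and an equimolar ferric chloride plus clioquinol control.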
TDP-43 yeast inh: TDP-43 toxicity inhibition in yeast | 410,000 tested, 1.8% active | Potency, µM (series often up to 46.1 µM), usual class: activators | AID 652104 | TDP-43 expressing yeast growth rescue, BacTiter-Glo, 24 h; further: nearly all actives have a fitted effect of over 50% in size
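Yeast expressing TDP-43 (pregrown in raffinose, seeded at OD600=0.02 in galactose medium) exposed to compounds 24 hr at 30 deg C. Growth read by BacTiter-Glo luminescence; rescue of toxicity appears as increased signal.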
Mito fusion act: blocks mitochondrial division or promotes mitochondrial fusion. S. cerevisiae fusion-defective mutant growth rescue, CellTiterGlo 48 h. Potency, µM (series often up to 46.1 µM), actives largely listed as activators. 320,000 tested, 0.23% active. AID 485298; further: nearly all actives have a fitted effect of over 45% in size
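Compounds are tested for their ability to restore growth of mitochondrial fusion-defective yeast strains at non-permissive 37C in YPEG medium over 48 hours. Viability is quantified by luciferase luminescence.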
Numbers stand for hits; 0 = inactive; ? = inconclusive; - = no result shown; [ ] = remark or other dose. The call rests on the fitted dose curve; in most records, active means well fitted curve in the direction sought with a large enough effect; inconclusive means small, poorly fitted or top-dose-only effect, or another doubt; inactive means no such curve, though single readings can be large; an effect the other way counts as inactive or inconclusive.

SMILES | FUS yeast rescue | aSyn rescue | Abeta rescue | TDP-43 yeast inh | Mito fusion act
Cc1ccc(OCc2nc3ccccc3n2C(C)C(=O)Nc2c(C)cccc2C)cc1 (stereo not drawn) | 0 | 0 | 0 | 25µM | -
OCCCn1c(C2CCCN2c2nc(-c3ccc(F)cc3)cs2)nc2cc(Cl)c(Cl)cc21 (stereo not drawn) | 35.5µM | 0 | 0 | 0 | -
O=C(NCc1ccc(C(=O)N2CCOCC2)cc1)c1cccc(Br)c1 | 0 | - | - | - | -
CCc1nn(CC(=O)NCCC(C)C)c(=O)c2cc3occc3n12 | 0 | - | 0 | 0 | -
CN(C)c1ccc(NC(=O)CSc2nc3ccccc3c(=O)n2C2CCCCC2)cc1 | ? | 0 | 0 | 0 | 0
Cc1c(C(=O)NCc2ccc(Cl)cc2)sc2nc3n(c(=O)c12)CCCC3 | 0 | - | 0 | ? | -
O=C(Nc1ccc(F)c(Cl)c1)c1cc(C2CCCN(C(=O)CCc3ccccc3)C2)on1 (stereo not drawn) | 0 | 0 | 0 | 28µM | -
CCOc1ccc(CCNC(=O)CCSCc2cccc(Cl)c2)cc1OCC | 0 | - | 0 | 22.4µM | -
COc1ccc(CCNC(=O)CCc2c(C)nc3cc(-c4ccccc4OC)nn3c2C)c(OC)c1 | ? | - | 0 | 17.8µM | -
CC1CCC(Nc2ncnc3onc(-c4ccc(F)cc4)c23)CC1 (stereo not drawn) | 0 | - | 0 | ? | -
C=C1C(=O)[C@]23C[C@H]1CCC2[C@@]1(C)C(C[C@@H]3O)[C@](C)(C(=O)OC)CC[C@@H]1O (stereo partly drawn) | 0 | 0 | 0 | 3.2µM | -
CCCCn1nnnc1NCc1ccc(N2CCCC2)cc1 | 28µM | 0 | 0 | 0 | 0
Oc1ccc(-c2nc3ccccc3s2)cc1 | 0 | 0 | 0 | 35.5µM | 0
CN(C)c1ccc(/C=C/c2cccc3cc4ccccc4nc23)cc1 | - | 0 | - | - | -
O/N=C/Cc1[nH]c2ccccc2c1-c1ccccc1 | 0 | 0 | 0 | 15.8µM | 0
Cc1ccc(CNC(=O)c2ccc(CSCc3cccc(C)c3)o2)cc1 | 0 | ? | 0 | 35µM | -
O=C(O)c1nn(CCOc2ccc(Br)cc2)c(=O)c2ccccc12 | 0 | 0 | 0 | 13µM | 0
CC(=C1SC(=S)NC1=O)c1ccccc1 | - | 0 | 0 | 13µM | -
O=C(N/N=C/c1cccc(C(F)(F)F)c1)c1cc2c(s1)-c1ccccc1CC2 | 0 | 0 | 0 | 0 | 0
O=C(CSc1cccc[n+]1[O-])C12CC3CC(CC(C3)C1)C2 | 0 | 0 | ? | 14µM | 0
O=C1CC(c2ccc(O)c(O)c2)Oc2cc(O)cc(O)c21 (stereo not drawn) | 0 | 0 | 0 | 0 | 0
COc1ccc(C)cc1NC(=O)COC(=O)c1ccc2c(c1)OCO2 | 0 | 0 | 0 | 0 | 0
COCCCNc1oc(-c2ccc(COc3ccccc3C)o2)nc1C#N | 0 | - | 0 | 16µM | -
CCn1c(COc2cccc(C)c2)nnc1SCC(=O)Nc1cccc(C(=O)OC)c1 | 0 | 0 | 0 | 20µM | 0
CCOC(=O)C1CCCN(C(=O)c2cc(-c3ccccc3)cs2)CC1 (stereo not drawn) | 0 | 0 | 0 | 17.8µM | -
SMILES | FUS yeast rescue | aSyn rescue | Abeta rescue | TDP-43 yeast inh | Mito fusion act
COc1ccc(CN2C(=O)c3cccnc3C2Nc2ccc(OC)c(Cl)c2)cc1 (stereo not drawn) | 31.6µM | 0 | 0 | 0 | 0
CC1=NNC(=O)/C1=C\c1cn(-c2ccccc2)nc1-c1ccc(Cl)cc1 | - | 0 | 0 | 10µM | 0
CCOC(=O)c1ccc(NC(=O)CN2C(=O)c3cccnc3Sc3ccccc32)cc1 | 0 | - | 0 | 0 | -
O=C(Nc1ccccc1)c1ccccc1Oc1ccc(C(F)(F)F)cc1[N+](=O)[O-] | 0 | 0 | 0 | 20µM | ?
CCCC(=O)OC1=C(C(C)=O)N(Cc2ccccc2)S(=O)(=O)c2ccccc21 | 0 | - | 0 | 11.2µM | -
CCC(=O)c1ccc(OCC(=O)N(Cc2nnc(-c3ccccc3Cl)o2)C2CC2)cc1 | 0 | 0 | 0 | 0 | 0
COc1cc(S(=O)(=O)NCc2ccc3c(c2)OCO3)ccc1F | 0 | 0 | 0 | ? | 0
CCCNC(=O)OCc1cccnc1Sc1ccc(C)cc1 | 0 | 0 | 0 | 20µM | 0
COCCN=c1scc(-c2cc(OC)ccc2OC)n1/N=C/c1c[nH]c2ccccc12 | 0 | ? | 0 | 22µM | 0
COc1ccc(/C=C2\C(=O)ON=C2c2ccccc2)cc1OC | 0 | ? | 0 | ? | 0
N/C(=N\OC(=O)c1ccco1)c1cccc(Br)c1 | 0 | 0 | 0 | 11µM | 0
O=C(COc1cccc2ccccc12)N1CCN(c2ccccc2)CC1 | 0 | ? | 0 | 0 | 0
COc1cc(OC)cc(C(=O)NC(=S)NNC(=O)Cc2cccs2)c1 | 0 | ? | 0 | 12.6µM | 0
CCn1cc(C(=O)NCc2ccco2)c(=O)c2cc(S(=O)(=O)N3CCCCCC3)ccc21 | ? | 0 | 0 | 0 | 0
Cc1ccc([N+](=O)[O-])cc1S(=O)(=O)N1CCCC1 | 0 | 0 | 0 | ? | 0
COc1ccc2c(Sc3ccccc3)c(C(=O)N3CCC(C)CC3)[nH]c2c1 | 0 | - | 0 | 0 | -
Nc1nn(-c2ccccc2)c(N)c1N=Nc1ccccc1F | 0 | 0 | 0 | 13µM | 0
COc1ccc(/C=N/NC(=O)c2ccc3c(c2)OCCO3)cc1[N+](=O)[O-] | - | 0 | 0 | 0 | 0
COc1ccc(CCn2c(N)c(C(=O)NCc3ccco3)c3nc4ccccc4nc32)cc1 | - | 0 | 0 | 0 | 0
COC(=O)c1ccc(N/C(=N/S(=O)(=O)c2ccccc2)c2ccccc2)cc1 | - | 0 | 0 | 0 | 0
Cc1cccc(C)c1NC(=O)Cn1c(=O)n(Cc2ccc3c(c2)OCO3)c(=O)c2oc3ccccc3c21 | 0 | - | 0 | ? | -
CC[n+]1cccc(Br)c1 | - | 0 | - | - | -
CC1CCCN(CC(=O)N2c3ccccc3Sc3ccccc32)C1 (stereo not drawn) | 0 | 0 | 22.4µM | 0 | 0
Cc1c(Cl)ccc2sc(N3CCN(C(=O)C(C)C)CC3)nc12 | 0 | - | 0 | 22µM | -
CCOc1ccc(NC(=O)CSc2oc(-c3ccco3)nc2S(=O)(=O)c2ccc(Cl)cc2)cc1 | 0 | - | 0 | 0 | -
O=C(NCCS(=O)(=O)N1CCN(c2ccc(F)cc2)CC1)c1cccc(C(F)(F)F)c1 | 0 | - | ? | 10µM | -
c1cncc(-c2nnc(SCc3nc4ccccc4[nH]3)o2)c1 | 0 | 0 | 0 | 0 | 0
O=C(/C=C/Nc1cccc([N+](=O)[O-])c1)c1ccco1 | 0 | 13µM | 0 | 0 | -

Screens: PubChem BioAssay, National Center for Advancing Translational Sciences (NCATS)
